Compound activity deposited in PubChem BioAssay by NMMLSC.
An excerpt weighted towards active compounds, which were near 0.93% of everything screened.
AGP1-GFP MLPCN = alters AGP1-GFP fluorescence in TOR pathway yeast screen; S. cerevisiae AGP1-GFP multiplex flow cytometry, 3 h; GFP as percent of DMSO wells; GFP response vs DMSO, % at 10 µM; actives 0.02% (n = 320,000);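 active means GFP response relative to DMSO above a set limit, near screen average plus 3 SD, cut at about 150% in these data; inconclusive means fewer than 70 cells counted for the yeast strain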;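 further: median GFP channel fluorescence of the gated AGP1 strain per well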
LAP4 TOR yeast = yeast TOR pathway LAP4-GFP modulation; S. cerevisiae LAP4-GFP multiplex, flow cytometry GFP, 3 h; median GFP as percent of DMSO wells; GFP response vs DMSO, % at 10 µM; actives 0.34% (n = 320,000); AID 2023;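 active means GFP response vs DMSO above a set limit, about the screen mean plus 3 SD, cut at about 150% in these data; inconclusive means under 70 cell events counted for the yeast strain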
RPL19A-GFP yeast = alters RPL19A-GFP fluorescence in TOR pathway yeast screen | S. cerevisiae RPL19A-GFP strain, flow cytometry, 3 h; active compounds read low | percent response vs DMSO, % at 10 µM | actives 0.3% (n = 330,000) | AID 2025;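 active means percent response vs DMSO below 50%; inconclusive means fewer than 70 events counted for the yeast strain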;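 further: median channel GFP fluorescence of the barcoded RPL19A-GFP strain; ratio of sample median GFP to plate DMSO average so 100% = DMSO; lower means less RPL19A-GFP as with rapamycin TOR inhibition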
MEP2 TOR yeast = modulators of TOR pathway MEP2-GFP in S. cerevisiae | GFP response vs DMSO, % at 10 µM | actives 0.51% (n = 330,000) | S. cerevisiae MEP2-GFP strain, flow cytometry GFP, 3 h; 100% = DMSO control level;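 active means GFP response versus DMSO above a set limit, roughly screen mean plus 3 SD, cut at about 180% in these data; inconclusive means fewer than 70 cells counted for a yeast strain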;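 further: median GFP fluorescence of the barcode-gated MEP2-GFP cells per well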
CIT2-GFP yeast = yeast TOR pathway CIT2-GFP modulation | S. cerevisiae CIT2-GFP strain, flow cytometry, 3 h; 100 means same as DMSO wells | GFP response vs DMSO, % at 10 µM | actives 0.065% (n = 320,000) | AID 2029;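 active means GFP response relative to DMSO above a set limit, near the screen mean plus 3 SD, cut at about 150% in these data; inconclusive means Fewer than 70 cells measured for a yeast strain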;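 further: ratio of well median GFP fluorescence to mean of DMSO wells on the plate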
Active calls of the source: *; ? = inconclusive; / = no result shown; + = active, no number; [ ] = another dose, or the depositor's remark.

SMILES	AGP1-GFP MLPCN	LAP4 TOR yeast	RPL19A-GFP yeast	MEP2 TOR yeast	CIT2-GFP yeast
Cc1cccnc1NC(=O)C(C)N1C(=O)c2ccccc2C1=O (stereo unspecified)	20	101	52	738*[may fluoresce violet]	?
O=C(C1CC1)N1CCc2cc(Br)cc(S(=O)(=O)NCCN3CCOCC3)c21	97	99	97	105	94
COc1ccccc1N1CCN(CC(O)c2c(C)[nH]c3ccccc23)CC1 (stereo unspecified)	102	100	104	108	100
O=C(COC(=O)c1ccccc1O)Nc1cccc(S(=O)(=O)N2CCCC2)c1	97	93	100	96	96
CC(Cc1cccs1)NC(=O)CCCn1nnnc1CN1CCOCC1 (stereo unspecified)	98	107	98	101	99
CCCn1nc(C(=O)N(C)CC(=O)Nc2ccc(OCC)c(OCC)c2)c2ccccc2c1=O	94	95	95	95	93
CC(C)CC(O)(c1ccccc1)C(CN1CCOCC1)c1ccccc1 (stereo unspecified)	?	80	22*[may fluoresce violet]	378*[may fluoresce violet]	?
CCCCC(Br)C(=O)Nc1ccc(S(=O)(=O)Nc2cc(C)nc(C)n2)cc1 (stereo unspecified)	97	92	99	102	111
CC1(C)CNC(=O)CC(C)(C)N1	13	89	91	186*[may fluoresce violet]	?
O=C(C1CC1)N1CCc2cc(Br)cc(S(=O)(=O)N3CCOCC3)c21	?	78	18*[may fluoresce violet]	214*[may fluoresce violet]	?
CCOC(=O)CC1C(=O)NCCN1S(=O)(=O)c1ccc(NC(C)=O)cc1 (stereo unspecified)	112	103	92	111	150*[may fluoresce green]
CCCCNc1c(-c2ccc(SC3CCCCC3)cc2)nc2ccccn12	84	149	88	91	72
CSc1nc(N2CCN(c3ccccc3Cl)CC2)c2ccccc2n1	100	154*	100	170	128
COC(=O)c1ccc(CS(=O)(=O)c2ccc(F)cc2)o1	142	152*	66	536*	149
Cc1cccc(Nc2nc(-c3cccs3)cs2)n1	102	133	90	98	106
CC(=O)c1ccccc1NCC(=O)Nc1ccc(C)cc1	118	226*	118	299*	217*
Cc1ccc(C(=O)NCC(=O)OCC(=O)Nc2ccc3[nH]c(=O)[nH]c3c2)cc1	116	109	104	103	102
COC(=O)c1ccc(C(=O)NC(=S)Nc2ccc3nc(SC)sc3c2)cc1	85	113	94	346*	116
Nc1ccc2nc(-c3ccc(-c4nc5ccc(N)cc5[nH]4)cc3)[nH]c2c1	34	151*	121	120	84
CC(=O)Oc1ccc(/C=C(\NC(=O)c2ccco2)C(=O)Nc2ccc(C(C)=O)cc2)cc1	14	92	62	532*[may fluoresce violet]	?
Cc1cc(=O)oc2c(CN3CCCC3)c(O)c(Cl)cc12	82	82	27*[may fluoresce violet]	524*[may fluoresce violet]	?
COc1ccccc1OCCCCCc1c(C)n[nH]c1C	95	104	102	108	91
COc1cc(NS(=O)(=O)c2ccc(C)cc2C)cc(OC)c1OC	?	89	48*[may fluoresce violet]	484*[may fluoresce violet]	?
O=C(OCC(=O)N1CCN(C(=O)c2ccco2)CC1)c1cc(-c2ccco2)nc2ccccc12	97	123	87	103	128
O=C(O)C1CC=CCC1C(=O)N1CCN(c2nc(-c3ccccc3Cl)c3cc(Br)ccc3n2)CC1 (stereo unspecified)	14	97	75	192*[may fluoresce violet]	?
SMILES	AGP1-GFP MLPCN	LAP4 TOR yeast	RPL19A-GFP yeast	MEP2 TOR yeast	CIT2-GFP yeast
Cc1noc(C)c1C(=O)Nc1ccc(F)cc1	110	123	103	97	93
C/C(CC1CC2=C(CC1(C)C)C(C)(C)CCC2)=N\NC(N)=S (stereo unspecified)	104	112	98	105	101
CCCSc1ccc(-c2nn(-c3ccccc3)cc2/C=C(/C#N)C(=O)NCCCOC)cc1	100	102	103	108	110
CSCCC(NC(=O)c1ccco1)C(=O)NC1CCC(C)CC1 (stereo unspecified)	99	101	101	100	87
O=C(CCC(=O)Nc1ccccc1)NCCO	99	101	100	102	97
CCNc1nc(-c2ccc(Cl)cc2)cs1	87	167*	86	91	86
Nc1nc(NC2CCCCC2)nc(NCCO)c1[N+](=O)[O-]	104	/	100	104	98
CC(C)OC(=O)c1cc(NC(=S)Nc2ccc([N+](=O)[O-])cc2)cc(C(=O)OC(C)C)c1	26	95	53	261*[may fluoresce violet]	?
Cc1cc(NC(=O)CCC(=O)N(CC(=O)NC2CCCC2)c2ccc(Cl)c(Cl)c2)no1	104	95	104	111	104
O=C(Nc1cccc(N=Cc2cc(Cl)cc(Br)c2O)c1)c1ccco1	90	128	95	96	93
O=C(COc1ccc(OCc2ccccc2)cc1)NN=C1CCCC1	107	152*	95	121	84
Cc1ccc(S(=O)(=O)NCCCCCC(=O)Nc2c(C)n(C)n(-c3ccccc3)c2=O)cc1	?	62	37*[may fluoresce violet]	251*[may fluoresce violet]	?
Cc1oc(-c2cccc(Cl)c2)nc1CN1CCC(C(=O)NCCCN2CCCC2=O)CC1	93	99	93	101	93
CCOC(=O)c1cc2ccc(OC)c(OC)c2c(=O)s1	/	106	57	211*[may fluoresce violet]	?
CC1(C)Cc2nc(Cl)c(C(N)=O)cc2CO1	100	105	95	97	93
O=C(C1CCN(S(=O)(=O)c2cnc[nH]2)CC1)N1CCc2ccccc2C1	18	102	47*[may fluoresce violet]	454*[may fluoresce violet]	/
COc1ccc(-c2c(-c3ccccc3)n(C)c3ccccc23)cc1	109	104	104	102	104
NNc1nc2c(-c3cccc(C(F)(F)F)c3)nnn2c2ccccc12	21	122	48*[may fluoresce violet]	400*[may fluoresce violet]	?
C1CCN(c2nc(N3CCCCC3)nc(N3CCNCC3)n2)CC1	82	99	92	218*[may fluoresce violet]	?
COc1ccc(N2CCN(C(CNC(=O)C(=O)NC3CCCC3)c3ccco3)CC2)cc1 (stereo unspecified)	99	92	97	98	104
CCN(Cc1ccncc1)Cc1cn[nH]c1-c1ccc(OC)cc1F	99	99	95	102	102
CN(CC1COc2ccccc2O1)C(=O)CSc1ncccn1 (stereo unspecified)	104	102	101	101	110
O=C(Nc1ccc(Cl)cc1)C1C2C=CC3(O2)C1C(=O)N(CCN1CCCCC1)C3C(=O)NC1CCCCC1 (stereo unspecified)	18	83	58	387*[may fluoresce violet]	?
COc1ccc(NC(=O)CSc2nc3ccccc3c3nc4ccccc4n23)cc1	?	61	24*[may fluoresce violet]	124	?
N#C/C(=C\c1c(Oc2ccc(Cl)cc2)nc2ccccn2c1=O)C(=O)NC1CCS(=O)(=O)C1 (stereo unspecified)	15	88	69	176*[may fluoresce violet]	?
COc1ccc(C(=O)N(C(C)C)C(C)C)c(OC)c1	?	89	38*[may fluoresce violet]	234*[may fluoresce violet]	?
Cc1ccc(C(=O)N/C(=C\c2ccc(-c3ccccc3[N+](=O)[O-])o2)C(=O)NCCCN2CCOCC2)cc1	?	66	13*[may fluoresce violet]	148	?
Cc1ccc(S(=O)(=O)N2CCc3ccccc3C2CC(=O)O)cc1 (stereo unspecified)	?	99	23*[may fluoresce violet]	?	?
CC(C)(C)S(=O)(=O)c1cnc2c(-c3ccc(F)cc3)cnn2c1N	91	84	87	92	93
